Most compounds without a hit are left out; they make up all but 1.2% or so of the library.
VCAM1 TNFa inh: reduces TNF alpha induced VCAM1 expression in HUVEC. HUVEC TNFa-induced VCAM-1 immunofluorescence, high-content imaging. AID 802. 95,000 compounds, 0.48% hits. inhibition, % at 2 µM;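 active = inhibition above the batch mean plus 3 SD, with images confirmed as a hit by eye, cut at about 37% in these data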;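 also: 0% = TNF-stimulated DMSO wells and 100% = unstimulated control wells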
F-actin modifier: cytoskeleton assembly modification; HUVEC TNFa F-actin phalloidin imaging, high content; inhibition, % at 2 µM; 91,000 compounds, 0.18% hits; AID 836;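 active = inhibition above the batch mean plus 3 SD and confirmed as a hit by visual image inspection, cut at about 30% in these data, passing the limit was not always enough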
E-sel TNF inh: blocks E-selectin expression induced by TNF alpha; HUVEC TNFa-induced E-selectin immunofluorescence, high content; inhibition, % at 2 µM; 120,000 compounds, 0.71% hits; AID 1246;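 active = inhibition above the batch mean plus 3 SD, and confirmed as a hit on visual image review, cut at about 43% in these data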;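 also: 0% = TNF-stimulated DMSO wells and 100% = unstimulated control wells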
HUVEC tox TNFa: toxic to HUVEC cells under TNF alpha stimulation. HUVEC TNFalpha-stimulated, Hoechst cell count, imaging. cell count reduction, % at 2 µM. 93,000 compounds, 0.17% hits;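 active = cell count reduction exceeding the screen mean by over 5 SD, scaled to untreated wells per plate, cut at about 78% in these data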;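 also: cells counted after 24 h of TNF alpha exposure following the 1 h pretreatment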
* marks the source's active call; other numbers are inactive results; u = inconclusive; x = no result shown.

SMILES	VCAM1 TNFa inh	F-actin modifier	E-sel TNF inh	HUVEC tox TNFa
N#C/C(=C\c1cc(Cl)cc(Cl)c1O)C(=O)NC1CCCCC1	23.2	16.5	100.0*	21.7
CCCCN(C(=O)c1cc(OC)c(OC)c(OC)c1)C1=CC2CCC(C1)N2C (stereo unspecified)	3.9	1.5	97.8*	-9.8
COc1ccc(C2C(C#N)=C(C)NC3=C2C(=O)c2ccccc23)cc1 (stereo unspecified)	29.9	-24.1	x	-8.3
CCOc1ccc(NC(=O)COC(=O)C23CC4CC(CC(C4)C2)C3)c([N+](=O)[O-])c1	x	x	94.8*	x
C/C(Cl)=C\Cn1c(NCCCn2ccnc2)nc2c1c(=O)n(C)c(=O)n2C	87.5*	-35.4	x	89.1*
O=C(NC1CC1)c1ccc(S(=O)(=O)NC2CCCCCC2)cc1	11.3	30.3	-14.3	-13.7
Cn1c(=O)[nH]c(=O)c2c1nc(Br)n2CCSc1nnnn1-c1ccccc1	x	x	-20.9	x
COc1cc(C(=O)N(CCc2ccccc2)C2=CC3CCC(C2)N3C)cc(OC)c1OC (stereo unspecified)	7.2	2.4	4.0	-21.7
CC(C)n1c(SCC(=O)Nc2nc3c(s2)CCCC3)nc2c1c(=O)n(C)c(=O)n2C	1.2	0.7	99.8*	-13.7
Cc1ccc(C(=O)OCC(=O)N2CCc3ccccc32)cc1	-7.6	18.3	-5.5	-4.5
Cc1cc(C)c2cc3c(N)c(C(=O)N4CCc5ccccc5C4)sc3nc2c1	4.9	10.7	9.0	-4.0
Cc1c(Cl)c(C(=O)NNC(=S)NCc2ccco2)nn1C	-19.7	6.6	-0.2	2.0
CN(C(=O)COC(=O)CCc1c[nH]c2ccccc12)C(c1ccccc1)c1ccccc1	x	x	-0.5	x
CCOC(=O)C1=C(CSc2nc3c(cc2C#N)CN(C)CC3)OC(N)=C(C#N)C1c1ccccc1 (stereo unspecified)	u	12.3	x	98.7*
O=C(Nc1cc(Cl)ccc1Cl)c1ccc(-c2ccccc2)cc1	x	x	-18.2	x
CCOC(=O)Cc1csc(NC(=O)CN2C(=O)c3ccccc3S2(=O)=O)n1	x	x	96.0*	x
CCOC(=O)/C=c1\s/c(=C\c2ccc3cc(OC)ccc3c2)c(=O)n1CC(=O)NCC1CCCO1 (stereo unspecified)	-22.1	-5.4	x	-24.1
CCOC(=O)N1CCC(N(CCOC)C(=O)Nc2ccc(Cl)cc2)CC1	x	x	80.4*	x
Cc1cc(C)c(S(=O)(=O)Nc2ccc3c4c(cccc24)CC3)c(C)c1	88.6*	-23.7	15.0	57.2
COc1ccc(-c2n[nH]c(C)c2-c2ccc(Cl)cc2)c(O)c1	-2.2	4.7	-22.4	-18.7
Nc1sccc1C(=O)c1ccc(Cl)cc1	91.8*	30.0	-2.0	-61.5
Cn1cc(/C=N/n2cnc3scc(-c4ccc(Cl)cc4)c3c2=O)c2ccccc21	75.1*	-205.4	x	65.2
COc1ccc(S(=O)(=O)Cc2ccc(C(=O)NC3CCCC3)o2)cc1	4.0	-1.2	x	-12.0
CCc1cccc(CC)c1N(COC)C(=O)Cn1ccccc1=N	17.1	78.6*	4.7	-46.7
O=C(NCc1nnc(SCC(=O)N2CCCc3ccccc32)o1)c1ccco1	x	x	-24.6	x
SMILES	VCAM1 TNFa inh	F-actin modifier	E-sel TNF inh	HUVEC tox TNFa
COc1ccc(-c2cc(C)nc(SCc3cccc(C(=O)O)c3)n2)cc1	x	x	68.6*	x
COc1ccc(Cc2nnc(SCC(=O)NC3CCCC3)o2)cc1	15.7	4.0	54.3*	-26.9
COC(=O)CSc1nnc2n1C(C)(C)Cc1ccccc1-2	-4.7	12.1	-9.9	-21.6
CCOC(=O)c1sc2nc(COC(=O)c3c(F)cccc3F)[nH]c(=O)c2c1C	x	x	13.4	x
NC(=O)C1CCN(C(=O)CN2CCCc3ccccc32)CC1	29.5	-12.6	-11.1	-5.2
COc1cc(C(=O)N/N=C\c2ccccc2)c([N+](=O)[O-])c(OC)c1OC	31.4	14.9	1.6	-13.4
Cc1[nH]c2ccccc2c1C(=O)COC(=O)c1ccc([N+](=O)[O-])s1	x	x	31.5	x
COc1ccc(/C(O)=C2/C(=O)C(=O)N(Cc3cccnc3)C2c2ccncc2)cc1F (stereo unspecified)	3.7	-10.6	70.0*	36.7
COc1cc(/C=N/NC(=O)Nc2cccc3nsnc23)cc(OC)c1OC	-12.1	-16.3	-41.9	15.1
Cc1ccc(NC(=O)CC2NCCNC2=O)cc1 (stereo unspecified)	1.8	-3.3	-3.1	-7.6
COc1cccc(=O)c2c(C)n(C)c(C)c12	0.7	-10.3	-2.4	-34.0
O=C1COc2ccc(C(=O)CSc3nnc(Cc4cccs4)n3-c3ccccc3)cc2N1	20.3	0.8	0.6	22.3
CC(OC(=O)c1cccc(N2C(=O)c3ccccc3C2=O)c1)C(=O)Nc1ccc(N(C)C)cc1 (stereo unspecified)	x	x	-7.7	x
CCCCC(=O)NC(=S)Nc1ccccc1C(=O)Nc1ccccc1	93.4*	-88.0	x	89.9*
CCOC(=O)Cc1csc(NC(=O)COc2ccc(N(C)S(=O)(=O)c3ccc(C)cc3)cc2)n1	91.1*	-4.8	4.6	75.8
Cc1cc(C(=O)OCC(=O)c2cccc([N+](=O)[O-])c2)c2cccc(C)c2n1	18.0	14.6	-31.1	-7.0
COc1ccc(N(CC(=O)NCCSCc2c(F)cccc2Cl)S(C)(=O)=O)cc1OC	-17.5	6.8	13.7	-0.8
COc1ccc(OC)c(NC(=O)Cc2nn(C)c(=O)c3ccccc23)c1	-11.9	-29.6	-6.0	10.8
CC(C)NC1CS(=O)(=O)CC1O (stereo unspecified)	u	u	11.6	100.0*
Cc1cc(C(=O)CSc2nc3ccccc3[nH]2)c(C)n1CC1CCCO1 (stereo unspecified)	-5.5	-12.1	x	-11.3
Cc1nc([N+](=O)[O-])c(Br)n1CC(=O)c1ccccc1	6.1	x	11.8	-6.6
Cc1ccc(Nc2nc(-c3c(C)nc4ccccn34)cs2)cc1	93.2*	-69.6	1.1	75.4
N#CC1=C(N)Oc2c(ccc3ccccc23)C1c1cccs1 (stereo unspecified)	79.6*	8.9	5.8	50.6
CCCOc1ccc(/C(O)=C2/C(=O)C(=O)N(CCOC)C2c2cccnc2)cc1 (stereo unspecified)	86.8*	-25.9	-10.9	80.4*
CCCc1c(O)c2ccccc2[nH]c1=O	-2.5	1.2	52.2*	-9.9
SMILES	VCAM1 TNFa inh	F-actin modifier	E-sel TNF inh	HUVEC tox TNFa
Cn1c(CCNC(=O)C2CCCCC2)nc2cc(NC(=O)c3cccs3)ccc21	x	x	63.1*	x
O=C(O)c1cc2nc3c(c(C(F)(F)F)n2n1)CCc1ccccc1-3	84.8*	-40.9	x	74.4
COc1ccccc1C(=O)NNC(=O)c1ccncc1	x	x	-33.5	x
Cn1c(SCc2ccccc2)nnc1-c1cccs1	-11.8	4.5	5.0	9.4
O=C1CCSc2cccc3cccc(c23)N1	90.2*	-65.6	x	83.5*
COc1cccc(CNC(=O)CCS(=O)(=O)c2cccc3nsnc23)c1	18.5	-14.3	10.6	-23.2
COc1ccc(-n2nnnc2-c2cnc(N3CCCC3)nc2C(F)(F)F)cc1	-0.9	6.2	100.0*	-7.7
N/C(Cc1cccs1)=N\OC(=O)COc1ccccc1Cl	-15.7	3.8	-5.2	-9.3
Cn1nc(OCc2ccccc2)ccc1=O	-14.6	7.9	x	-44.8
c1csc(C(c2nnnn2C2CCCC2)N2CCCC3(CCCCC3)C2)c1 (stereo unspecified)	12.6	-6.0	56.6*	-3.0
Cc1nnc(SCC(=O)Nc2ncc3c(n2)CC(c2ccccc2)CC3=O)s1 (stereo unspecified)	13.1	9.1	4.1	-20.0
CCOc1ccccc1OCC(=O)NN1Cc2ccccc2C1=N	-3.2	-12.3	x	-19.3
COc1ccccc1Cc1nc(-c2ccncc2)no1	x	x	77.3*	x
CCCCN(C(=O)CCC(=O)Nc1cc(C)on1)C(C(=O)NC(C)(C)C)c1cccc(OC)c1OC (stereo unspecified)	14.2	-37.4	21.1	-9.5

Screening results from PubChem BioAssay.
